Laboratory results published in PubChem BioAssay AID1159580 (chemical genetic matrix, 2015).
About 2,000 (36%) of roughly 5,500 compounds were called active. About 18% were inconclusive and are not listed. Rule as the data show it: active = normalized growth mostly below about 0.91 (no sharp cut-off); inconclusive = no clear call, values can overlap the other calls; inactive = mostly above about 0.92. The list shows a part of the results.

Experiment: chemical genetic growth profiling, strain panel (AID 1159580);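 also: tested at 20 µM; growth read once vehicle control cultures reached saturation at 30 °C; 1 = growth at the plate median or of vehicle wells; lower values mean less growth of the strain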
Settings: S. cerevisiae deletion strains, growth OD

Measured: normalized growth

FC(F)(F)C(Cl)Br (configuration not stated)
inactive: locus YAL021C, strain ccr4, active compounds read low 1.02 | locus YAL026C, strain drs2, active compounds read low 1.03 | locus YAL030W, strain snc1, active compounds read low 1.02 | locus YBL061C, strain skt5, active compounds read low 1.02 | locus YBR009C, strain hhf1, active compounds read low 1.04 | locus YBR023C, strain chs3, active compounds read low 1.03 | locus YBR171W, strain sec66, active compounds read low 1.05 | locus YBR231C, strain swc5, active compounds read low 1.03 | locus YBR279W, strain paf1, active compounds read low 1.03 | locus YCL011C, strain gbp2, active compounds read low 1.03 | locus YCL016C, strain dcc1, active compounds read low 1.02 | locus YCL061C, strain MRC1, active compounds read low 1.02 | locus YCL069W, strain vba3, active compounds read low 1.02 | locus YCR088W, strain abp1, active compounds read low 1.02 | locus YDL005C, strain med2, active compounds read low 1.03 | locus YDL040C, strain nat1, active compounds read low 1.02 | locus YDR001C, strain nth1, active compounds read low 1.01 | locus YDR069C, strain doa4, active compounds read low 1.02 | locus YDR137W, strain rgp1, active compounds read low 1.07 | locus YDR159W, strain sac3, active compounds read low 1.04 | locus YDR195W, strain ref2 1.05 | locus YDR297W, strain sur2, active compounds read low 1.01 | locus YDR334W, strain swr1, active compounds read low 1.02 | locus YDR335W, strain msn5, active compounds read low 1.02 | locus YDR392W, strain spt3, active compounds read low 1.01 | locus YEL003W, strain gim4, active compounds read low 1.02 | locus YEL037C, strain rad23, active compounds read low 0.997 | locus YEL061C, strain CIN8 (second series), active compounds read low 1.02 | locus YER015W, strain faa2, active compounds read low 1.02 | locus YER016W, strain bim1, active compounds read low 1.04 | locus YER111C, strain swi4, active compounds read low 1.03 | locus YER155C, strain BEM2 (second series), active compounds read low 1.02 | locus YFR010W, strain ubp6, active compounds read low 1.03 | locus YGL167C, strain pmr1, active compounds read low 1.04 | locus YGL173C, strain kem1, active compounds read low 1.02 | locus YGL227W, strain vid30, active compounds read low 1.04 | locus YGL240W, strain doc1, active compounds read low 1.02 | locus YGL253W, strain hxk2, active compounds read low 1.02 | locus YHR013C, strain ard1, active compounds read low 1.02 | locus YHR027C, strain rpn1, active compounds read low 1.03 | locus YHR142W, strain chs7, active compounds read low 1.03 | locus YJL092W, strain hpr5, active compounds read low 1.01 | locus YJL095W, strain BCK1 (second series), active compounds read low 1.01 | locus YJL115W, strain asf1, active compounds read low 1.01 | locus YJL129C, strain trk1, active compounds read low 1.06 | locus YJL154C, strain vps35, active compounds read low 1.02 | locus YJL164C, strain tpk1, active compounds read low 1.02 | locus YJL166W, strain qcr8, active compounds read low 1.03 | locus YJL187C, strain SWE1, active compounds read low 1.03 | locus YKL160W, strain elf1, active compounds read low 1.02 | locus YKR026C, strain gcn3, active compounds read low 1 | locus YKR091W, strain srl3, active compounds read low 1.02 | locus YLL001W, strain dnm1, active compounds read low 1.01 | locus YLL026W, active compounds read low 1.02 | locus YLL041C, strain sdh2, active compounds read low 1.02 | locus YLR027C, strain aat2, active compounds read low 1.02 | locus YLR221C, strain rsa3, active compounds read low 1.02 | locus YLR258W, strain gsy2, active compounds read low 1.02 | locus YLR262C, strain YPT6 (second series), active compounds read low 1.04 | locus YLR320W, strain mms22, active compounds read low 1.03 | locus YLR342W, strain FKS1, active compounds read low 1.02 | locus YLR357W, strain rsc2, active compounds read low 1.07 | locus YLR370C, strain arc18, active compounds read low 1.03 | locus YLR384C, strain iki3, active compounds read low 1.02 | locus YML120C, strain ndi1, active compounds read low 1.03 | locus YMR058W, strain fet3, active compounds read low 1.02 | locus YMR125W, strain sto1, active compounds read low 1.02 | locus YMR129W, active compounds read low 1.03 | locus YMR205C, strain PFK2, active compounds read low 1.03 | locus YMR231W, strain pep5, active compounds read low 1.02 | locus YNL071W, strain lat1, active compounds read low 1.03 | locus YNL209W, strain ssb2, active compounds read low 1.02 | locus YNL248C, strain rpa49, active compounds read low 1.03 | locus YNL322C, strain KRE1 (second series), active compounds read low 1.02 | locus YNR049C, strain mso1, active compounds read low 1.02 | locus YOR001W, strain rrp6, active compounds read low 1.04 | locus YOR070C, strain gyp1, active compounds read low 1.01 | locus YOR080W, strain dia2, active compounds read low 1.02 | locus YOR083W, strain WHI5, active compounds read low 1.01 | locus YOR106W, strain vam3, active compounds read low 1.04 | locus YOR265W, strain rbl2, active compounds read low 1.03 | locus YOR270C, strain vph1, active compounds read low 1.08 | locus YOR290C, strain snf2, active compounds read low 1.04 | locus YPL051W, strain arl3, active compounds read low 1.04 | locus YPL078C, strain atp4, active compounds read low 1.02 | locus YPL106C, strain sse1, active compounds read low 1.02 | locus YPL240C, strain hsp82, active compounds read low 1.02
